Test results taken from publication PMC12529666, “Dysregulation of AGO2-miRNA dynamics underlies the AGO2-associated Lessel–Kreienkamp syndrome”.

B1: ACACTCCA (ssRNA)
RNA 1: GAGUUCUACAGUCCGACGAUCCCAACACACUCCACACCUGGAAUUCUCGGGUGCCAA
RNA 2: UGGAGUGUGACAAUGGUGUUUG
DNA 1: GATCGTCGGACTGTAGAACTC
DNA 2: TTGGCACCCGAGAATTCCA
modifications: constant regions annealed to DNA blockers; guide miR-122 5' phosphate
B2: ACATTCCA (ssRNA)
RNA 1: GAGUUCUACAGUCCGACGAUCCCAACACAUUCCACACCUGGAAUUCUCGGGUGCCAA
RNA 2: UGGAGUGUGACAAUGGUGUUUG
DNA 1: GATCGTCGGACTGTAGAACTC
DNA 2: TTGGCACCCGAGAATTCCA
modifications: constant regions annealed to DNA blockers; guide miR-122 5' phosphate
B3: ACACCCCA (ssRNA)
RNA 1: GAGUUCUACAGUCCGACGAUCCCAACACACCCCACACCUGGAAUUCUCGGGUGCCAA
RNA 2: UGGAGUGUGACAAUGGUGUUUG
DNA 1: GATCGTCGGACTGTAGAACTC
DNA 2: TTGGCACCCGAGAATTCCA
modifications: constant regions annealed to DNA blockers; guide miR-122 5' phosphate
B4: GCGTCCTA (ssRNA)
RNA 1: GAGUUCUACAGUCCGACGAUCCCAACGCGUCCUACACCUGGAAUUCUCGGGUGCCAA
RNA 2: UGGAGUGUGACAAUGGUGUUUG
DNA 1: GATCGTCGGACTGTAGAACTC
DNA 2: TTGGCACCCGAGAATTCCA
modifications: constant regions annealed to DNA blockers; guide miR-122 5' phosphate
B5: GTACTTCA (ssRNA)
RNA 1: GAGUUCUACAGUCCGACGAUCCCAACGUACUUCACACCUGGAAUUCUCGGGUGCCAA
RNA 2: UGGAGUGUGACAAUGGUGUUUG
DNA 1: GATCGTCGGACTGTAGAACTC
DNA 2: TTGGCACCCGAGAATTCCA
modifications: constant regions annealed to DNA blockers; guide miR-122 5' phosphate
B6: ACACTCCG (ssRNA)
RNA 1: GAGUUCUACAGUCCGACGAUCCCAACACACUCCGCACCUGGAAUUCUCGGGUGCCAA
RNA 2: UGGAGUGUGACAAUGGUGUUUG
DNA 1: GATCGTCGGACTGTAGAACTC
DNA 2: TTGGCACCCGAGAATTCCA
modifications: constant regions annealed to DNA blockers; guide miR-122 5' phosphate
B7: ATACTCCG (ssRNA)
RNA 1: GAGUUCUACAGUCCGACGAUCCCAACAUACUCCGCACCUGGAAUUCUCGGGUGCCAA
RNA 2: UGGAGUGUGACAAUGGUGUUUG
DNA 1: GATCGTCGGACTGTAGAACTC
DNA 2: TTGGCACCCGAGAATTCCA
modifications: constant regions annealed to DNA blockers; guide miR-122 5' phosphate
B8: ACATCTCA (ssRNA)
RNA 1: GAGUUCUACAGUCCGACGAUCCCAACACAUCUCACACCUGGAAUUCUCGGGUGCCAA
RNA 2: UGGAGUGUGACAAUGGUGUUUG
DNA 1: GATCGTCGGACTGTAGAACTC
DNA 2: TTGGCACCCGAGAATTCCA
modifications: constant regions annealed to DNA blockers; guide miR-122 5' phosphate
B9: ACACTTTA (ssRNA)
RNA 1: GAGUUCUACAGUCCGACGAUCCCAACACACUUUACACCUGGAAUUCUCGGGUGCCAA
RNA 2: UGGAGUGUGACAAUGGUGUUUG
DNA 1: GATCGTCGGACTGTAGAACTC
DNA 2: TTGGCACCCGAGAATTCCA
modifications: constant regions annealed to DNA blockers; guide miR-122 5' phosphate
B10: GTACTCCA (ssRNA)
RNA 1: GAGUUCUACAGUCCGACGAUCCCAACGUACUCCACACCUGGAAUUCUCGGGUGCCAA
RNA 2: UGGAGUGUGACAAUGGUGUUUG
DNA 1: GATCGTCGGACTGTAGAACTC
DNA 2: TTGGCACCCGAGAATTCCA
modifications: constant regions annealed to DNA blockers; guide miR-122 5' phosphate
B11: ACACCTCA (ssRNA)
RNA 1: GAGUUCUACAGUCCGACGAUCCCAACACACCUCACACCUGGAAUUCUCGGGUGCCAA
RNA 2: UGGAGUGUGACAAUGGUGUUUG
DNA 1: GATCGTCGGACTGTAGAACTC
DNA 2: TTGGCACCCGAGAATTCCA
modifications: constant regions annealed to DNA blockers; guide miR-122 5' phosphate
B12: ACGCTTCA (ssRNA)
RNA 1: GAGUUCUACAGUCCGACGAUCCCAACACGCUUCACACCUGGAAUUCUCGGGUGCCAA
RNA 2: UGGAGUGUGACAAUGGUGUUUG
DNA 1: GATCGTCGGACTGTAGAACTC
DNA 2: TTGGCACCCGAGAATTCCA
modifications: constant regions annealed to DNA blockers; guide miR-122 5' phosphate
B13: ACACTCTA (ssRNA)
RNA 1: GAGUUCUACAGUCCGACGAUCCCAACACACUCUACACCUGGAAUUCUCGGGUGCCAA
RNA 2: UGGAGUGUGACAAUGGUGUUUG
DNA 1: GATCGTCGGACTGTAGAACTC
DNA 2: TTGGCACCCGAGAATTCCA
modifications: constant regions annealed to DNA blockers; guide miR-122 5' phosphate
B14: GCACTCCA (ssRNA)
RNA 1: GAGUUCUACAGUCCGACGAUCCCAACGCACUCCACACCUGGAAUUCUCGGGUGCCAA
RNA 2: UGGAGUGUGACAAUGGUGUUUG
DNA 1: GATCGTCGGACTGTAGAACTC
DNA 2: TTGGCACCCGAGAATTCCA
modifications: constant regions annealed to DNA blockers; guide miR-122 5' phosphate
B15: GTACTCCG (ssRNA)
RNA 1: GAGUUCUACAGUCCGACGAUCCCAACGUACUCCGCACCUGGAAUUCUCGGGUGCCAA
RNA 2: UGGAGUGUGACAAUGGUGUUUG
DNA 1: GATCGTCGGACTGTAGAACTC
DNA 2: TTGGCACCCGAGAATTCCA
modifications: constant regions annealed to DNA blockers; guide miR-122 5' phosphate
B16: GCATCTCA (ssRNA)
RNA 1: GAGUUCUACAGUCCGACGAUCCCAACGCAUCUCACACCUGGAAUUCUCGGGUGCCAA
RNA 2: UGGAGUGUGACAAUGGUGUUUG
DNA 1: GATCGTCGGACTGTAGAACTC
DNA 2: TTGGCACCCGAGAATTCCA
modifications: constant regions annealed to DNA blockers; guide miR-122 5' phosphate
B17: ATGCTCCA (ssRNA)
RNA 1: GAGUUCUACAGUCCGACGAUCCCAACAUGCUCCACACCUGGAAUUCUCGGGUGCCAA
RNA 2: UGGAGUGUGACAAUGGUGUUUG
DNA 1: GATCGTCGGACTGTAGAACTC
DNA 2: TTGGCACCCGAGAATTCCA
modifications: constant regions annealed to DNA blockers; guide miR-122 5' phosphate
B18: ATGTCTCA (ssRNA)
RNA 1: GAGUUCUACAGUCCGACGAUCCCAACAUGUCUCACACCUGGAAUUCUCGGGUGCCAA
RNA 2: UGGAGUGUGACAAUGGUGUUUG
DNA 1: GATCGTCGGACTGTAGAACTC
DNA 2: TTGGCACCCGAGAATTCCA
modifications: constant regions annealed to DNA blockers; guide miR-122 5' phosphate
B19: ACATCCTA (ssRNA)
RNA 1: GAGUUCUACAGUCCGACGAUCCCAACACAUCCUACACCUGGAAUUCUCGGGUGCCAA
RNA 2: UGGAGUGUGACAAUGGUGUUUG
DNA 1: GATCGTCGGACTGTAGAACTC
DNA 2: TTGGCACCCGAGAATTCCA
modifications: constant regions annealed to DNA blockers; guide miR-122 5' phosphate

What follows are binders tested against AGO2 WT (phosphosite mutant background) (Homo sapiens, UniProt Q9UKV8 1-859, S387D;S824A;S828D;S831D;S834A) (assay: RNA Bind-n-Seq (nitrocellulose filter binding and sequencing); miR-122 guide loaded in AGO2; 60 min incubation; 30 mM Tris pH 8.0, 100 mM potassium acetate, 2 mM magnesium acetate, 0.5 mM TCEP, 0.005% NP-40, 0.01 mg/ml yeast tRNA; 3 nM AGO2-miR-122, 100 nM RNA library; 60; high values mean tight binding). Details: protein: recombinant; tags: His6 (N-terminal, pFastBac HTA).
Method in brief: (§1)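 His-tagged AGO2 was expressed in Sf9 insect cells by baculovirus, loaded with a synthetic guide RNA, and purified by Ni-NTA and a biotinylated capture oligo. Bound RNA was extracted, reverse-transcribed, barcode-amplified and Illumina-sequenced. Fold enrichment is each sequence's read fraction divided by its input-library read fraction.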

Sequence of AGO2 WT (phosphosite mutant background) (Q9UKV8 whole entry S387D/S824A/S828D/S831D/S834A): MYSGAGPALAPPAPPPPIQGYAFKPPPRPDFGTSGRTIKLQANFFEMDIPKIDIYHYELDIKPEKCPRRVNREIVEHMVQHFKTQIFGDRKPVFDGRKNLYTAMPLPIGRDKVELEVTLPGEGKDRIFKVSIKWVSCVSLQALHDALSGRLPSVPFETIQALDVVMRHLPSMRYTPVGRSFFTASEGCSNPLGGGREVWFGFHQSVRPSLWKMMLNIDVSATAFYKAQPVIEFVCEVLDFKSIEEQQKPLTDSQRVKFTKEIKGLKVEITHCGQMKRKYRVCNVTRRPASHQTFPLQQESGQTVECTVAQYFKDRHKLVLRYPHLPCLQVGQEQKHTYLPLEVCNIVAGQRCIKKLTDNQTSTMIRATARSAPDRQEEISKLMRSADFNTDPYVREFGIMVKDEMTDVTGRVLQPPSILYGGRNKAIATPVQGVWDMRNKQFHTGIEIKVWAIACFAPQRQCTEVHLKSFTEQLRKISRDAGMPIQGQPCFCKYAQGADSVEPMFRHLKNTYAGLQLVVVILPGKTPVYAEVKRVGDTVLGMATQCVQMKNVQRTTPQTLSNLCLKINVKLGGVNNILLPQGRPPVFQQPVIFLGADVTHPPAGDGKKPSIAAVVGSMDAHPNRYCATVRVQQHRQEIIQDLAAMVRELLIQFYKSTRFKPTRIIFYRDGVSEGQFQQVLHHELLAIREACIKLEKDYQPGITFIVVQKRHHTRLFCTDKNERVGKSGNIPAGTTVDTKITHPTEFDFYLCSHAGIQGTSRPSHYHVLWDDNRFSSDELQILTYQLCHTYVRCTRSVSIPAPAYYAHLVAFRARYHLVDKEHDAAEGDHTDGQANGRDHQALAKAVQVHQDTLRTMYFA

Row | Binder | binding signal
1 | B1 | 229 fold enrichment over input
2 | B2 | 0.267 fold enrichment over input
3 | B3 | 0.238 fold enrichment over input
4 | B4 | 0.123 fold enrichment over input
5 | B5 | 0.125 fold enrichment over input
6 | B6 | 154 fold enrichment over input
7 | B7 | 0.401 fold enrichment over input
8 | B8 | 0.206 fold enrichment over input
9 | B9 | 0.133 fold enrichment over input
10 | B10 | 0.714 fold enrichment over input
11 | B11 | 0.251 fold enrichment over input
12 | B12 | 0.133 fold enrichment over input
13 | B13 | 0.587 fold enrichment over input
14 | B14 | 117 fold enrichment over input
15 | B15 | 0.327 fold enrichment over input
16 | B16 | 0.126 fold enrichment over input
17 | B17 | 0.416 fold enrichment over input
18 | B18 | 0.232 fold enrichment over input
19 | B19 | 0.139 fold enrichment over input

What follows are binders tested against AGO2 L192P (Homo sapiens, UniProt Q9UKV8 1-859, L192P;S387D;S824A;S828D;S831D;S834A) in the same assay as above. Details: protein: recombinant; tags: His6 (N-terminal, pFastBac HTA).
Method in brief: as §1

Sequence of AGO2 L192P (Q9UKV8 whole entry L192P/S387D/S824A/S828D/S831D/S834A): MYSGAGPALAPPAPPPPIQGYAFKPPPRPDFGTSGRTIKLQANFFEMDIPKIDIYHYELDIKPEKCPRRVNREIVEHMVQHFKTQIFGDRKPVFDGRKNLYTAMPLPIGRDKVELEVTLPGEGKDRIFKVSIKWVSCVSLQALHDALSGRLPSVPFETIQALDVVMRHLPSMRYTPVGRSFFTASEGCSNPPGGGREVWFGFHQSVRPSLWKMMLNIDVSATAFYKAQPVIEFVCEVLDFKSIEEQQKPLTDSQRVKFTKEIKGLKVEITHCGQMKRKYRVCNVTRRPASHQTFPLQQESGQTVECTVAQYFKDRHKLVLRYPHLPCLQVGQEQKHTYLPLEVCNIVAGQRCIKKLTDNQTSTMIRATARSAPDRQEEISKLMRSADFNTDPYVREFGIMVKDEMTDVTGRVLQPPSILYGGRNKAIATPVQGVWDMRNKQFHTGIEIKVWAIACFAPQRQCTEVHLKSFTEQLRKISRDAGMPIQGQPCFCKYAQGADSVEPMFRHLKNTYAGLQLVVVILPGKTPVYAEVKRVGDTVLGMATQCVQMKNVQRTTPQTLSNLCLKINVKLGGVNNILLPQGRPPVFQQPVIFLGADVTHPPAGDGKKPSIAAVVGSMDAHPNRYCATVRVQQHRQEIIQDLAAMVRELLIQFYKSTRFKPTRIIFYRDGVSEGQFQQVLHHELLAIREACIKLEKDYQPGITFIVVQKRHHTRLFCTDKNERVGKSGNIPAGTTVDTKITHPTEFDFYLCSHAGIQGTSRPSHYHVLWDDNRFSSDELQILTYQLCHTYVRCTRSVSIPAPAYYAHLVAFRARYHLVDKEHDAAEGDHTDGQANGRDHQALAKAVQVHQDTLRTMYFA

Row | Binder | binding signal
20 | B1 | 102 fold enrichment over input
21 | B2 | 1.03 fold enrichment over input
22 | B3 | 0.861 fold enrichment over input
23 | B4 | 0.489 fold enrichment over input
24 | B5 | 0.53 fold enrichment over input
25 | B6 | 99.5 fold enrichment over input
26 | B7 | 1.86 fold enrichment over input
27 | B8 | 0.924 fold enrichment over input
28 | B9 | 0.539 fold enrichment over input
29 | B10 | 1.62 fold enrichment over input
30 | B11 | 1.13 fold enrichment over input
31 | B12 | 0.605 fold enrichment over input
32 | B13 | 0.74 fold enrichment over input
33 | B14 | 45.2 fold enrichment over input
34 | B15 | 0.802 fold enrichment over input
35 | B16 | 0.567 fold enrichment over input
36 | B17 | 3.01 fold enrichment over input
37 | B18 | 0.674 fold enrichment over input
38 | B19 | 0.451 fold enrichment over input

What follows are binders tested against AGO2 A367P (Homo sapiens, UniProt Q9UKV8 1-859, A367P;S387D;S824A;S828D;S831D;S834A) in the same assay as above. Details: protein: recombinant; tags: His6 (N-terminal, pFastBac HTA).
Method in brief: as §1

Sequence of AGO2 A367P (Q9UKV8 whole entry A367P/S387D/S824A/S828D/S831D/S834A): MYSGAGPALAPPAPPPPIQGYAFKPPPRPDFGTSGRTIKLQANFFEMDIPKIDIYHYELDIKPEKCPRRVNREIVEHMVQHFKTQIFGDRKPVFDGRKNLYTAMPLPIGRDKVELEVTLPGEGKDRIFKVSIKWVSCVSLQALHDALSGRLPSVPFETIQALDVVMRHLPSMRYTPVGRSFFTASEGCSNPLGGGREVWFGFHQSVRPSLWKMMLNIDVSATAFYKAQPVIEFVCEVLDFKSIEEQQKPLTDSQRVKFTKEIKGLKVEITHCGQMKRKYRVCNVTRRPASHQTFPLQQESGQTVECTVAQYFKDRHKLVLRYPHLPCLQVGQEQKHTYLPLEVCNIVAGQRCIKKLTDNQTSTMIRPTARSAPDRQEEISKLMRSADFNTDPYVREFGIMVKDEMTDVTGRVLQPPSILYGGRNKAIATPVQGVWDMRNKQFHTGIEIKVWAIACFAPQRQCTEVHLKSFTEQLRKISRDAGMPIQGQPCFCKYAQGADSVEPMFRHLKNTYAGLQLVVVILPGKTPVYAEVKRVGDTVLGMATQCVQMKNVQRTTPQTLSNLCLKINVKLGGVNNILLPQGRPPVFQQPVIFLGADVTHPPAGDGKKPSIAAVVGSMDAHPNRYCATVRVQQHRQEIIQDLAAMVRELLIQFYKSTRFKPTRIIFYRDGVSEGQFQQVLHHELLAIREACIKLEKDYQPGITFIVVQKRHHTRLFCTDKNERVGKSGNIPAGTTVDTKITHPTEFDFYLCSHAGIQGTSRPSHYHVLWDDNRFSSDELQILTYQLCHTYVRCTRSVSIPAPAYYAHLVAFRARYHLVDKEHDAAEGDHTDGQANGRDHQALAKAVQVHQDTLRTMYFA

Row | Binder | binding signal
39 | B1 | 155 fold enrichment over input
40 | B2 | 0.711 fold enrichment over input
41 | B3 | 0.466 fold enrichment over input
42 | B4 | 0.195 fold enrichment over input
43 | B5 | 0.347 fold enrichment over input
44 | B6 | 140 fold enrichment over input
45 | B7 | 2.89 fold enrichment over input
46 | B8 | 0.613 fold enrichment over input
47 | B9 | 0.229 fold enrichment over input
48 | B10 | 3.12 fold enrichment over input
49 | B11 | 0.835 fold enrichment over input
50 | B12 | 0.327 fold enrichment over input
51 | B13 | 0.661 fold enrichment over input
52 | B14 | 66.8 fold enrichment over input
53 | B15 | 2.33 fold enrichment over input
54 | B16 | 0.316 fold enrichment over input
55 | B17 | 2.6 fold enrichment over input
56 | B18 | 0.501 fold enrichment over input
57 | B19 | 0.212 fold enrichment over input

The binders below were run against AGO2 T357M (Homo sapiens, UniProt Q9UKV8 1-859, T357M;S387D;S824A;S828D;S831D;S834A) in the same assay as above. Details: protein: recombinant; tags: His6 (N-terminal, pFastBac HTA).
Method in brief: as §1

Sequence of AGO2 T357M (Q9UKV8 whole entry T357M/S387D/S824A/S828D/S831D/S834A): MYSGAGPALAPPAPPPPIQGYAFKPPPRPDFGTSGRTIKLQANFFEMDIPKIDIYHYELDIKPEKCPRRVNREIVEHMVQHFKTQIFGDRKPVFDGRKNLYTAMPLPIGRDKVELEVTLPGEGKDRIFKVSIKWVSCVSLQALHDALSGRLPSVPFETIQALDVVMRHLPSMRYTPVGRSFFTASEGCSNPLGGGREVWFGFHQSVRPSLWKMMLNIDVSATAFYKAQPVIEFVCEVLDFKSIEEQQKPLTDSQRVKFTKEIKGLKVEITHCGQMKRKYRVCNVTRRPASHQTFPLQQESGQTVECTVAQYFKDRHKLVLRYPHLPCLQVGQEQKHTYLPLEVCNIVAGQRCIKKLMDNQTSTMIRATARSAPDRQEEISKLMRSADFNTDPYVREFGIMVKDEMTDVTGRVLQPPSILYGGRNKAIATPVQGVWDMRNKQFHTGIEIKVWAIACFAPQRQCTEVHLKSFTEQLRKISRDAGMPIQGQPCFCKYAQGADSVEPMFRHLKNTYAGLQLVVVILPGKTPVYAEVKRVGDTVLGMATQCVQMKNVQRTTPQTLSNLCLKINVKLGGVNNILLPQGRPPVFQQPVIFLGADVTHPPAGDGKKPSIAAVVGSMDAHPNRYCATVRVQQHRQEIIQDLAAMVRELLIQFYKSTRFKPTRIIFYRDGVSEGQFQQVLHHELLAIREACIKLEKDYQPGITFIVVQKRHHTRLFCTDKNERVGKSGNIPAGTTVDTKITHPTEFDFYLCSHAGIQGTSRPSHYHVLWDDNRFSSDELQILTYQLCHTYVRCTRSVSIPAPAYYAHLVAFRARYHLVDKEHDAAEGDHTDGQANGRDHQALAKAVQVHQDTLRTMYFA

Row | Binder | binding signal
58 | B1 | 154 fold enrichment over input
59 | B2 | 0.738 fold enrichment over input
60 | B3 | 0.678 fold enrichment over input
61 | B4 | 0.72 fold enrichment over input
62 | B5 | 0.645 fold enrichment over input
63 | B6 | 108 fold enrichment over input
64 | B7 | 0.632 fold enrichment over input
65 | B8 | 0.57 fold enrichment over input
66 | B9 | 0.707 fold enrichment over input
67 | B10 | 0.965 fold enrichment over input
68 | B11 | 0.737 fold enrichment over input
69 | B12 | 0.624 fold enrichment over input
70 | B13 | 0.72 fold enrichment over input
71 | B14 | 44 fold enrichment over input
72 | B15 | 0.519 fold enrichment over input
73 | B16 | 0.605 fold enrichment over input
74 | B17 | 0.765 fold enrichment over input
75 | B18 | 0.678 fold enrichment over input
76 | B19 | 0.632 fold enrichment over input

The binders below were run against AGO2 F182del (Homo sapiens, UniProt Q9UKV8 1-859, S387D;S824A;S828D;S831D;S834A;del182-182) in the same assay as above. Details: protein: recombinant; tags: His6 (N-terminal, pFastBac HTA).
Method in brief: as §1

Sequence of AGO2 F182del (Q9UKV8 other isoform, or with tags, fused parts or gaps S387D;S824A;S828D;S831D;S834A;del182-182): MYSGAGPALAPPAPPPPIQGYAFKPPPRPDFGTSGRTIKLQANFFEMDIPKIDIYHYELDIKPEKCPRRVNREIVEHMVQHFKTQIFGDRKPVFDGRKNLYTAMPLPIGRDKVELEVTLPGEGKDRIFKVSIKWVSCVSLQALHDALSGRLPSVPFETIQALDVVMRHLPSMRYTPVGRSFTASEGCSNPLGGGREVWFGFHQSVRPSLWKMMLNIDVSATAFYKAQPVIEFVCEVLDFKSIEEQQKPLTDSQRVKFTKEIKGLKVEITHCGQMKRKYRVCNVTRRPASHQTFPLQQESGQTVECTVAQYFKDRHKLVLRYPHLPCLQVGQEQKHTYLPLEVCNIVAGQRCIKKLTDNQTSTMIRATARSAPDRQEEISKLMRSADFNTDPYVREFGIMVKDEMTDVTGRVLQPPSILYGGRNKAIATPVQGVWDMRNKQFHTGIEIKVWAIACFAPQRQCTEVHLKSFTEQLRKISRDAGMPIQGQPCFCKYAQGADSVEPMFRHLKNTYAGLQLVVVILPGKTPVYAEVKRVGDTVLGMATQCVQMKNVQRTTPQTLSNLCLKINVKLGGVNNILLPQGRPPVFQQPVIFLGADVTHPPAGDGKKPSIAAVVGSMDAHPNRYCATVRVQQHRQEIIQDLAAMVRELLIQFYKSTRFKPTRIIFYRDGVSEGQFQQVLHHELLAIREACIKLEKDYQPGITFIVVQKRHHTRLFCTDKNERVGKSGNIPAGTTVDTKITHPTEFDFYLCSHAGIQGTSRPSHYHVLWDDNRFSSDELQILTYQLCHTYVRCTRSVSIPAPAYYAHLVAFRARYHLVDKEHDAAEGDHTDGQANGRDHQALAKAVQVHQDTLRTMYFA

Row | Binder | binding signal
77 | B1 | 116 fold enrichment over input
78 | B2 | 2.93 fold enrichment over input
79 | B3 | 2.15 fold enrichment over input
80 | B5 | 0.936 fold enrichment over input
81 | B6 | 91 fold enrichment over input
82 | B7 | 3.65 fold enrichment over input
83 | B8 | 2.74 fold enrichment over input
84 | B9 | 0.311 fold enrichment over input
85 | B10 | 4.41 fold enrichment over input
86 | B11 | 4.6 fold enrichment over input
87 | B12 | 0.944 fold enrichment over input
88 | B13 | 1.96 fold enrichment over input
89 | B14 | 91.6 fold enrichment over input
90 | B15 | 2.42 fold enrichment over input
91 | B16 | 0.86 fold enrichment over input
92 | B17 | 2.78 fold enrichment over input
93 | B18 | 1.79 fold enrichment over input
94 | B19 | 0.299 fold enrichment over input
